In ChEMBL document CHEMBL3988442, “University of Dundee, Small-Polar-MMV Screening Library” (2021):
About 13,000 (27%) of roughly 48,000 compounds showed an effect of 50% or more. Some of the results follow.

Each compound was assayed on Wolbachia pipientis (assay: Anti-Wolbachia Cell-Based Screen). Details: 5 µM.
Format: functional
Set-up: scale not given: in the data most compounds retested in dose-response had high values

SMILES	Percent Effect
CN(C)C(CNS(=O)(=O)c1cnn(C)c1)c1cccc(F)c1 (configuration not stated)	6.578%
Cc1ccc(N2CCCC(NCc3cnc(C)s3)C2)nn1 (configuration not stated)	95.67%
CCOCC(=O)N1C[C@@H](O)[C@H](NC(C)=O)C1	181%
COCCN(C)C[C@@H]1CN(Cc2ccnc3ccccc23)C[C@@H]1CO	90.52%
CCS(=O)(=O)N1CCc2ccc(NC(=O)Nc3ccccc3C)cc21	122.8%
Cc1ccc(CCN[C@@H]2c3ccccc3C3(CCNCC3)[C@H]2O)s1	-1.865%
Cn1ncc(C(=O)O)c1C(=O)Nc1nc2ccc(Br)cc2s1	84.26%
CCOCc1ccccc1NC(=O)NC1CCN(c2ncccn2)CC1	3.518%
Cc1ccc(C2CCCN2Cc2nc3c(cnn3C)c(=O)[nH]2)cc1C (configuration not stated)	2.271%
CCc1nc(N)nc(N2CCCC3(CCN(C)CC3)CC2)c1C	62.58%
Nc1nc2c(c(=O)[nH]1)CCN(C(=O)c1cccc3nccnc13)C2	6.132%
CN1CCC(c2nc3ccc(-c4cccc(F)c4)cn3n2)CC1.O=C(O)C(F)(F)F	117.6%
CN(C)S(=O)(=O)N1CC[C@]2(C[C@H](Oc3cccnc3)CO2)C1.O=C(O)C(F)(F)F	-11.38%
Cc1cccc(CN2CCC(c3csc4nccn34)CC2)n1.O=CO	151.3%
O=C(O)C(F)(F)F.c1ccc(OCc2noc3c2CN(c2ncccn2)CC3)nc1	2.544%
Cl.Cl.c1c(CN2CCCC2)nc2n1CCNC2	4.335%

SMILES	Percent Effect
COc1ccc(-c2nccnc2C2CCN(C(C)=O)CC2)cc1	-14.84%
CC(=O)NC(C)C(=O)N(Cc1ccc(C)c(C)c1)C1CC1 (configuration not stated)	-3.122%
CN1CCN(C(=O)C2CC=CC2)c2ccccc21	-33.89%
Clc1cc(NCc2ncc[nH]2)nc2[nH]ccc12	61.99%
COC(=O)c1oc(CNC(C)(C)c2ccc3c(c2)OCCO3)cc1C	-6.562%
Cn1cccc(NC(=O)COc2ccc(Cl)cc2)c1=O	-8.548%
N#Cc1cn(CCCN2CCc3ccccc3C2)c(=O)[nH]c1=O	-8.057%
Cc1ccc(NCCCNC(=O)NCc2c(C)cc(C)[nH]c2=O)nc1	7.392%
CC(C)(C)c1cnc(CN2CCN(c3ncccn3)CC2)o1	-4.757%
Cn1nc(CNC(=O)CC#N)c2c1CN(C(N)=O)CC2	9.409%
CSc1ccc(S(=O)(=O)N2CCCCC2CCNC(C)=O)cc1 (configuration not stated)	-2.003%
CCn1cc(CN2CCCN(C(=O)c3ccccc3C)CC2)cn1	154.9%
O=C(CCNC(=O)C1CCCC1)NCc1cccnc1-n1cncn1	-1.584%
CCCc1cc(C(=O)N(C)Cc2cccc3cnccc23)n(C)n1	-5.635%
COCCn1cnnc1C(C)NC(=O)c1[nH]c2c(C)cc(C)cc2c1C (configuration not stated)	-15.82%
O=C(O)C(F)(F)F.O=C1CCCN1CC1CN(CC2CCOCC2)Cc2nccn2C1 (configuration not stated)	-5.52%
